Measured values from PubChem BioAssay.
“And” between values parts separate entries of the source, which are not always exact repeats. Identical values can stand only once. For some assays here: Results with a measured potency or affinity are listed apart. The source made the active and inactive calls. Rule as the data show it, unless noted: active = inhibition above about 80%; inactive = the rest.

What was measured:
[1] = system: Neuropilin-2 / VEGF-C interaction (human); test: small molecules blocking Neuropilin-2/VEGF-C interaction – biochemical, microplate binding format, z-score (AID 743281; call rule not given here); settings: microplate NRP2/VEGF-C binding assay; stronger effect = lower value
[2] = growth inhibition, single agents and combos, LFS_MB_1R, cell-based, cisplatin or BGB combos, synergistic combos for chromothripsis tumors (AID 1671452); settings: LFS_MB_1R medulloblastoma cells, stronger effect = higher value;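 also: cells exposed for 96 hours before readout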
[3] = growth inhibition, single agents and combos, CRL2098, cell-based, BGB or cisplatin IC20 combos, synergistic combos for chromothripsis tumors (AID 1671454); settings: CRL2098 osteosarcoma cells, drug combinations, stronger effect = higher value;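 also: cells exposed for 96 h before readout; 0% = vehicle DMSO and 100% = killing by high DMSO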
[4] = growth inhibition, single agents and combos, HD-MB03, cell-based, BGB or cisplatin IC20 combos, synergistic combos for chromothripsis tumors (AID 1671455; in the data active = inhibition above about 83%;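 also: 0% = vehicle DMSO and 100% = high DMSO as cytotoxic control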); settings: HD-MB03 medulloblastoma cells, stronger effect = higher value
[5] = growth inhibition, single agents and combos, UWB1.289, cell-based, BGB or cisplatin combos, synergistic combos for chromothripsis tumors (AID 1671456); settings: UWB1.289 ovarian carcinoma cells, stronger effect = higher value;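 also: cells exposed to compound for four days; 0% = vehicle DMSO and 100% = killing by high DMSO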
[6] = growth inhibition, single agents and combos, LFS_MB_2R, cell-based, cisplatin combos, synergistic combos for chromothripsis tumors (AID 1671457); settings: LFS_MB_2R medulloblastoma cells, stronger effect = higher value;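 also: cells exposed to compound for four days before readout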
[7] = growth inhibition, MDA-MB-436, cell-based, BGB or cisplatin combos, synergistic combos for chromothripsis tumors (AID 1671458; call rule not given here;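 also: cells exposed for 96 hours; 0% = vehicle DMSO and 100% = killing by high DMSO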); settings: MDA-MB-436 breast carcinoma growth inhibition, drug combinations, stronger effect = higher value
[8] = UWB1.289_BRCA1 ovarian cancer growth, cell-based, BGB or cisplatin combinations (AID 1671459); settings: UWB1.289 BRCA1 ovarian carcinoma, drug combinations, stronger effect = higher value
[9] = drug combination toxicity in non-malignant astrocytes – cell-based, BGB or cisplatin IC20 combos, cytotoxicity control for chromothriptic childhood tumor combination screen (AID 1671460); settings: Human astrocytes, viability inhibition, drug combinations, at 0.5 µM, stronger effect = higher value;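 also: cells exposed to compounds for 96 hours before viability readout; 0% = vehicle and 100% = killing control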
[10] = BT084 cell growth, single and combined drugs, ICGC_MB145, cisplatin and BGB IC40 combos (AID 1671461); settings: BT084 medulloblastoma cells, drug combinations, stronger effect = higher value;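 also: cells exposed to drugs for 96 hours; 0% = vehicle DMSO and 100% = high DMSO full killing control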
[11] = RCMB18 cell growth, single agent and combined, cisplatin and BGB IC40 combos (AID 1671462); settings: RCMB18 medulloblastoma cells, stronger effect = higher value;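 also: cells exposed to compound for four days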
[12] = CRL1545 cell growth, single agent and combined, cisplatin and BGB IC20 combos (AID 1671464); settings: CRL1545 osteosarcoma cells, stronger effect = higher value;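 also: cells exposed to compound for 96 hours before readout; 0% = vehicle DMSO and 100% = high DMSO killing control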
[13] = chitosan synthesis blockers in C. neoformans – flow cytometry, Cibacron Brilliant Red staining (AID 1347148; call rule not given here;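 also: compound exposure lasted three days at 37 degrees C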); settings: Cryptococcus neoformans chitosan, stronger effect = lower value; at 10 µM unless noted
[14] = antimalarial activity against Dd2 strain (AID 2302;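 active = growth inhibition above 50% at the single 2 µM test dose, taken to imply half-maximal potency below 2 µM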;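 also: 0% = DMSO untreated growth and 100% = chloroquine plus artemisinin killed control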); settings: P. falciparum Dd2 in RBCs, LDH growth readout, 72 h; at 2 µM; stronger effect = higher value
[15] = human hepatoma cell viability loss – ATP luminescence, cytotoxicity control for P. falciparum antimalarial project, primary screen (AID 2303;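 active = inhibition above 50%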;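 also: 0% = DMSO wells and 100% = digitonin-killed cells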); settings: HepG2 viability, 24-48 h, at 10 µM, stronger effect = higher value
[16] = target: Calcium-dependent protein kinase 1 (Plasmodium falciparum (isolate 3D7)) (UniProt P62344); test: PfCDPK1 kinase inhibitors, biochemical, TCAMS library (AID 1159585; cut-off not given, nearly all actives have IC50 up to about 0.98 µM;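 also: inhibitors leave more ATP so luminescence rises with inhibition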); settings: recombinant PfCDPK1, Kinase-Glo ATP depletion luminescence
[17] = target: Plasmodium falciparum protein kinase 6 (PK6, PF3D7_1337100) (UniProt Q8IDW1); test: PfPK6 kinase inhibitors, biochemical, TCAMS library (AID 1159586; call rule not given here); settings: recombinant PfPK6, Kinase-Glo ATP depletion luminescence
[18] = target: Protein kinase 7 (PK7), Plasmodium falciparum 3D7 (PF3D7_0213400) (UniProt Q7YTF7); test: inhibition of Plasmodium PK7 catalytic activity – biochemical, TCAMS antimalarial set, Kinase-Glo luminescence (AID 1159587; call rule not given here); settings: recombinant PfPK7, Kinase-Glo ATP depletion luminescence
[19] = target: Calcium-dependent protein kinase 4 (Plasmodium falciparum (isolate 3D7)) (UniProt Q8IBS5); test: PfCDPK4 kinase inhibitors, biochemical, TCAMS library (AID 1159588; cut-off not given, nearly all actives have IC50 up to about 0.91 µM); settings: recombinant PfCDPK4, Kinase-Glo ATP depletion luminescence
[20] = measured here: combination with cisplatin, at 0.5 µM
[21] = measured here: combination with cisplatin, at 5 µM

Chain of Calcium-dependent protein kinase 1 (Plasmodium falciparum (isolate 3D7)) (P62344 whole entry, looked up): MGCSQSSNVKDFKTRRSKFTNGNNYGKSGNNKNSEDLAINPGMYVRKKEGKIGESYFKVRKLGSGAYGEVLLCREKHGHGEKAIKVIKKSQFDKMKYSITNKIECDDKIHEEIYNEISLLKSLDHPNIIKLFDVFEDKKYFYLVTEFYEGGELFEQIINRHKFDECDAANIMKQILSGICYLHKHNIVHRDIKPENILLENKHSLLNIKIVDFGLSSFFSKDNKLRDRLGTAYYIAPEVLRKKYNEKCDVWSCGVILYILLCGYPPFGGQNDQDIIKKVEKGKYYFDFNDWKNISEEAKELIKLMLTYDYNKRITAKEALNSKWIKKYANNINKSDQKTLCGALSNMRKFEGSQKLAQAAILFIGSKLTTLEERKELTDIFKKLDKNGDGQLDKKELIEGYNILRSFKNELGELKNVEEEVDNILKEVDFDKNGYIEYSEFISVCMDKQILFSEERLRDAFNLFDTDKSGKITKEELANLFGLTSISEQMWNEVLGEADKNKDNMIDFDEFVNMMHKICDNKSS
Chain of Plasmodium falciparum protein kinase 6 (PK6, PF3D7_1337100) (Q8IDW1 1-305): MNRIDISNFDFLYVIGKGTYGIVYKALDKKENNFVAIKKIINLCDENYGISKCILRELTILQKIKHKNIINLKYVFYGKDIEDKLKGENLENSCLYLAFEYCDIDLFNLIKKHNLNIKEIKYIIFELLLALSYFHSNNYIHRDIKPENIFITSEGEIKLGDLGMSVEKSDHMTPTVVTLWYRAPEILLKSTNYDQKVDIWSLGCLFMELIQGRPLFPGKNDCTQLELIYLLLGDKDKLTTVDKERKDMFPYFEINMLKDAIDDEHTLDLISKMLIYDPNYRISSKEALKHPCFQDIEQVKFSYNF
Chain of Calcium-dependent protein kinase 4 (Plasmodium falciparum (isolate 3D7)) (Q8IBS5 whole entry, looked up): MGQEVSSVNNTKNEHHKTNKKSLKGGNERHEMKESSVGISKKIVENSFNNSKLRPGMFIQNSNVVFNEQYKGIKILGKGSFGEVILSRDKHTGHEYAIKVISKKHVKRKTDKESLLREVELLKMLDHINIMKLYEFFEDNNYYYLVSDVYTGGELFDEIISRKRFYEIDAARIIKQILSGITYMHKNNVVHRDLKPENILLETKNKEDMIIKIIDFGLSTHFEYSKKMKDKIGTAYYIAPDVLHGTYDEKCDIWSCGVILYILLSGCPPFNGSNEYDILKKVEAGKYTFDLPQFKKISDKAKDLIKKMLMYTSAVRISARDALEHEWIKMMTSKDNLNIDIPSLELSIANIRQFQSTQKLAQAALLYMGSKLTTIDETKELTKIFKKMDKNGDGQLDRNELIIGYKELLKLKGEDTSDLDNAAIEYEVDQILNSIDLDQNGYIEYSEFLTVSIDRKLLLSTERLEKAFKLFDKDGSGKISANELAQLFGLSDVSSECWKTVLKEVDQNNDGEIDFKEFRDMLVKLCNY
Chain of Protein kinase 7 (PK7), Plasmodium falciparum 3D7 (PF3D7_0213400) (Q7YTF7 1-343): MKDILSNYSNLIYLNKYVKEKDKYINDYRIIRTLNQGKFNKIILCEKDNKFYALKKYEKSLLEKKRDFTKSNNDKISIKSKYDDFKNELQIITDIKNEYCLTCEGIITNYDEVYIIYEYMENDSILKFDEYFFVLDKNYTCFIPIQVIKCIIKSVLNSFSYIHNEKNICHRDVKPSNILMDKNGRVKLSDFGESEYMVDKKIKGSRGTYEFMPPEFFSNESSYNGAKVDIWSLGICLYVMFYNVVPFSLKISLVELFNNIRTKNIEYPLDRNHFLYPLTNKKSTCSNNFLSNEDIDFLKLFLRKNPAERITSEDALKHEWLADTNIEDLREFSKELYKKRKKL

Q: Which z-score [1] does the source give for `O=C(O)CCc1nc(-c2ccccc2)c(-c2ccccc2)o1` here?
A: 0.876 (inactive)

Q: Which inhibition ([2]; at 0.5 µM) does the source give for `CCn1cc(C(=O)O)c(=O)c2ccc(C)nc21` here?
A: -19% (inactive) and -13.7% (inactive)

Q: And the inhibition ([2]; measured here: combination with BGB IC40, at 0.05 µM)?
A: -21.7% and -0.433%

Q: What about the inhibition [2, 20] of the same compound?
A: -30.2% and 15.7%

Q: And the inhibition [2, 21]?
A: -1.32% and 14.5%

Q: What about the inhibition ([3]; at 0.5 µM) of the same compound?
A: -8.42% (inactive) and -27% (inactive)

Q: And the inhibition ([3]; measured here: combination with BGB at IC20, at 0.5 µM)?
A: -13.8% and -3.06%

Q: What about the inhibition ([3]; measured here: combination with cisplatin at IC20, at 0.5 µM) of the same compound?
A: 2.7% and -23.8%

Q: And the inhibition ([4]; at 0.5 µM)?
A: -1.5% (inactive) and -3.12% (inactive)

Q: And the inhibition ([4]; measured here: combo with BGB at IC20, at 0.5 µM)?
A: -0.571% and -10.6%

Q: What about the inhibition ([4]; measured here: combo with cisplatin at IC20, at 0.5 µM) of the same compound?
A: -1.78% and 8.77%

Q: And the inhibition ([5]; at 0.5 µM)?
A: 13.8% (inactive) and -1.94% (inactive)

Q: What about the inhibition ([5]; measured here: inhibition with BGB combination, at 0.05 µM) of the same compound?
A: -3.65% and -15.7%

Q: What about the inhibition ([5]; measured here: inhibition with cisplatin combination, at 0.05 µM) of the same compound?
A: 2.92% and -1.74%

Q: What about the inhibition ([6]; at 0.5 µM) of the same compound?
A: 5.5% (inactive) and -20.2% (inactive)

Q: And the inhibition [6, 20]?
A: 1.69% and -14.8%

Q: What about the inhibition [6, 21] of the same compound?
A: 8.3% and -22.4%

Q: And the inhibition ([7]; at 0.5 µM)?
A: -9.6% (inactive) and -19.2% (inactive)

Q: And the inhibition ([7]; measured here: BGB combination, at 0.5 µM)?
A: -10.5% and -16.3%

Q: What about the inhibition ([7]; measured here: BGB combination, at 5 µM) of the same compound?
A: -0.497% and -4.71%

Q: And the inhibition ([7]; measured here: cisplatin combination, at 0.5 µM)?
A: -19.6% and -33.6%

Q: And the inhibition ([7]; measured here: cisplatin combination, at 5 µM)?
A: -0.491% and -16.4%

Q: And the inhibition ([8]; BGB combination, concentration series, at 5 µM)?
A: 11.3% and 18.4%

Q: And the inhibition ([8]; at 0.5 µM)?
A: 11% (inactive) and -9.48% (inactive)

Q: What about the inhibition ([8]; cisplatin combination, concentration series, at 5 µM) of the same compound?
A: 7.14% and -4.85%

Q: What about the inhibition [9] of the same compound?
A: 1.03% (inactive) and 6.47% (inactive)

Q: What about the inhibition ([9]; measured here: combo with BGB IC20) of the same compound?
A: -4.36% and 3.89%

Q: What about the inhibition ([9]; measured here: combo with cisplatin IC20) of the same compound?
A: 17.2% and 0.487%

Q: And the inhibition ([10]; at 0.5 µM)?
A: -9.05% (inactive) and -29.1% (inactive)

Q: And the inhibition ([10]; cisplatin combination, at 0.5 µM)?
A: -8.44% and -23.5%

Q: What about the inhibition ([10]; cisplatin combination, at 5 µM) of the same compound?
A: -55.2% and -59.3%

Q: What about the inhibition ([10]; measured here: BGB IC40 combination 0.05 uM, at 0.05 µM) of the same compound?
A: 10.8% and -9.88%

Q: And the inhibition ([10]; single agent, at 5 µM)?
A: -16.7% and -23%

Q: What about the inhibition ([11]; at 0.5 µM) of the same compound?
A: 1.01% (inactive) and -9.08% (inactive)

Q: And the inhibition ([11]; cisplatin combo, at 5 µM)?
A: 0.823% and 3.11%

Q: What about the inhibition ([11]; measured here: BGB IC40 combination, at 0.05 µM) of the same compound?
A: 11.9% and -0.784%

Q: What about the inhibition [11, 20] of the same compound?
A: -11.3% and -2.66%

Q: What about the inhibition ([11]; single agent, at 5 µM) of the same compound?
A: -12.4% and -29.6%

Q: What about the inhibition ([12]; at 0.5 µM) of the same compound?
A: -14.9% (inactive) and -26.1% (inactive)

Q: What about the inhibition ([12]; measured here: with BGB IC20 combination, at 0.5 µM) of the same compound?
A: -12.1% and -5.6%

Q: What about the inhibition ([12]; measured here: with cisplatin IC20 combination, at 0.5 µM) of the same compound?
A: -16.3% and -36.4%

Q: And the inhibition ([12]; single agent, at 0.05 µM)?
A: -17.6% and 10%

Q: What about the inhibition ([12]; single agent, at 5 µM) of the same compound?
A: 0.11% and -3.86%

Q: With `COc1ccc2cc([C@H](C)C(=O)O)ccc2c1` as the compound, how does the z-score [1] read?
A: -0.354 (inactive)

Q: For `COCCCOc1ccnc(CS(=O)c2nc3ccccc3[nH]2)c1C` (stereo unspecified), which z-score [1] is on record?
A: 0.22 (inactive)

Q: For `CN(C)C(=O)C(CCN1CCC(O)(c2ccc(Cl)cc2)CC1)(c1ccccc1)c1ccccc1`, which fold fluorescence [13] is on record?
A: 10.1 [at 104.8 µM] (inactive)

Q: For `CN1CCN(C2=Nc3cc(Cl)ccc3Nc3ccccc32)CC1`, which fold fluorescence [13] is on record?
A: 11 [at 153 µM] (inactive)

Q: For `NC(=O)c1cccnc1`, which z-score [1] is on record?
A: 1.84 (inactive)

Q: With `O=C(CCCN1CCC(O)(c2ccc(Cl)cc2)CC1)c1ccc(F)cc1` as the compound, how does the z-score [1] read?
A: -0.0752 (inactive)

Q: With `CN1C(=O)CC[C@H]1c1cccnc1` as the compound, how does the z-score [1] read?
A: -0.371 (inactive)

Q: What does the source list for `COc1cc(Cc2cnc(N)nc2N)cc(OC)c1OC`?
A: growth inhibition [14]: 2% (inactive); inhibition [15]: 0% (inactive); outcome [16]: inactive; outcome [17]: inactive; outcome [18]: inactive; outcome [19]: inactive
